HPGD inh – HPGD (human) dehydrogenase inhibition; 4.3% of 150,000 active; P15428; Potency, µM, inactives show top-dose activity change, negative = inhibition, actives largely listed as inhibitors; AID 894; purified HPGD, NADH fluorescence kinetic, PGE2 substrate; also: potency is read from the fitted curve at half-maximal effect
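NADH formation kinetics: reaction with 30 uM PGE2 and 1 mM NAD+ (final), 20 nM enzyme, Tris-HCl pH 8 with Tween 20, after 15 min compound preincubation at room temperature. Fluorescence change, last versus first of five reads.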
PNC inhibitor – inhibitors of perinucleolar compartment assembly | PC3M PTB-GFP, PNC prevalence imaging, 16 h; active compounds read low | 3.1% of 140,000 active | activity change (PNC), negative = inhibition, % at 10 µM | AID 2417;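 active = readout at or below -70, meaning at least 70% loss of cells showing the perinucleolar compartment, a nuclear body marking cancer cells; inconclusive = readout between -30 and a set limit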;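 also: plate controls were DMSO wells for no effect and camptothecin positive control wells for full effect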
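PC3M cells stably expressing PTB-GFP, 750–1000 cells/well, treated 16 h at 37 °C with compound (23 nl of library stock), in duplicate. After paraformaldehyde fixation and Hoechst stain, imaged at 20x; PNC prevalence scored by image analysis.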
ALDH1A1 inh – inhibitors of human aldehyde dehydrogenase 1A1 | Purified ALDH1A1, NADH fluorescence, propionaldehyde substrate | Potency, µM (top dose mostly 75.3 µM), without a hit: top-dose activity, negative = inhibition, hits mostly inhibitors | 7.3% of 220,000 active;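 also: potency is read from the fitted curve at half-maximal effect; plate controls were no enzyme wells and a reference inhibitor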
Target sequence (P00352 whole entry, looked up): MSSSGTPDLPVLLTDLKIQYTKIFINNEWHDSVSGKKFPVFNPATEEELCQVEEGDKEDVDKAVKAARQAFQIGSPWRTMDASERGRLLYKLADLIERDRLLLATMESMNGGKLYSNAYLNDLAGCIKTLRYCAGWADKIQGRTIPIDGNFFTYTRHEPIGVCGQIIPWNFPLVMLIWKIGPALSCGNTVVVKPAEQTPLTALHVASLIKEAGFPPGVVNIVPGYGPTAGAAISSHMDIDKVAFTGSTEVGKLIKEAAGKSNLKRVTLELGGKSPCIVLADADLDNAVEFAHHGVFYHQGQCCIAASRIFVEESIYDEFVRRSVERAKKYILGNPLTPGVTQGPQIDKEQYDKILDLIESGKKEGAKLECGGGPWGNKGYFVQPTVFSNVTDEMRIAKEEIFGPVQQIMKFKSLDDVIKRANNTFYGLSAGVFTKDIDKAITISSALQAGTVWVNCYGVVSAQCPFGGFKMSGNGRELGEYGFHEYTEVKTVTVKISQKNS
JMJD2E inh – blocks human JMJD2E demethylase activity | 1.6% of 230,000 active | Potency, µM (doses to about 57.1 µM), for the others: at the highest dose activity change, negative = inhibition, usual class: inhibitors | B2RXH2 | JMJD2E catalytic domain, FDH-coupled NADH fluorescence (FDH is formaldehyde dehydrogenase);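 also: potency is read from the fitted curve at half-maximal effect; 0% = wells with enzyme and -100% = buffer wells without enzyme; nearly all actives have a fitted effect of over 50% in size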
Starred values were filed as active, the others as inactive; ? = inconclusive; nt = no result given; [ ] = dose if it differs, or a comment. This is a sample that favours compounds with a hit; in the whole collection about 11% have one here. Unless noted, calls follow the shape of the dose curve; as a rule, active = well fitted inhibition curve with a large enough effect (not every such curve was filed as active); inconclusive = small, poorly fitted or top-dose-only effect, or another doubt; inactive = no such curve, though single readings can be large or run the other way. Unless noted, % is scaled to controls: 0 for no effect and ±100 for the full control effect.

SMILES	HPGD inh	PNC inhibitor	ALDH1A1 inh	JMJD2E inh
Cc1cc(C=C2C(=O)c3ccccc3C2=O)c(C)n1-c1ccccc1	-16.6%	49.8	15.8µM*	-1.4%
Cc1ccc2cc(C3CC(c4ccco4)=NN3S(C)(=O)=O)c(Cl)nc2c1 (centres undefined)	nt	nt	17.8µM*	-26.3%
O=c1/c(=C\c2cccnc2)sc2nc3ccccc3n12	-6.7%	2.2	1.8%	-1.8%
O=C(O)c1[nH]c(=O)[nH]c(=O)c1CN1CCCCC1	-10.0%	nt	8.9%[13.5 µM]	nt
Cc1ccc(NC(=O)Nc2ncnc3nc[nH]c23)cc1	nt	nt	nt	7.2%
CCN1CCN(S(=O)(=O)CC2(C)C3CCC2(C)C(=O)C3Br)CC1 (centres undefined)	nt	nt	-2.3%	-2.7%
COC(C(=O)NNC(=O)CCc1ccccc1)c1ccccc1 (centres undefined)	nt	nt	6.8%	-2.8%
COC(=O)[C@H]1C[C@@H]1[C@H](NC(=O)c1cc(C)nn1C)c1ccccc1	0.5%	nt	?	1.5%
O=C(Nc1ccccc1)c1ccc(Br)o1	-25.9%	32.1	-5.9%[120 µM]	2.3%
C=CCSC1=C(C#N)C(c2ccccc2Cl)CC(=O)N1 (centres undefined)	-14.5%	18.0	25.1µM*	-1.5%
CC(C)OC(=O)c1nnn(-c2nonc2N)c1CSc1ccccn1	?	-3.4	2.24µM*	-0.1%
COc1cc(C(=O)CSc2nnc(-c3ccc(O)cc3)n2CC2CCCO2)ccc1NC(C)=O (centres undefined)	-4.2%	?	?	?
c1ccc2c(c1)oc1c(Nc3ccc(CN4CCOCC4)cc3)ncnc12	-27.8%	-3.1	20µM*	?
O=C(CN1CCN(c2ccccn2)CC1)N1c2ccccc2Sc2ccc(C(F)(F)F)cc21	-14.9%	-113.7*	7.94µM*	?
O=C(CC1CC2CCC1C2)NCc1cccs1 (centres undefined)	15.8µM*	4.2	7.9%	7.8%
CC(C)=CCC/C(C)=C/CO/N=C1/C[C@@H](O)[C@@H](O)[C@@H]2[C@@H]3C(=O)N(Cc4ccccc4)C(=O)[C@H]3CC[C@@H]12	nt	nt	5.3%[13.5 µM]	nt
O=C(NCc1ccco1)c1cccc2ccccc12	14.1µM*	-18.7	-7.1%	-2.2%
CCOC(=O)c1c(N/N=C/c2ccncc2)n[nH]c1C	-6.9%	28.0	-7.0%	-5.9%
CCOC(=O)c1c(C)[nH]c(C)c1C(=O)COC(=O)c1nc2nccc(C)n2n1	nt	nt	0.8%	6.3%
CCOc1ccc2nc(NC(=O)CN3CCOCC3)sc2c1	nt	nt	12.9%	6.3%
Cc1ccc2cc(CCNC(=O)c3ccc(S(=O)(=O)N4CCCCC4)cc3)c(=O)[nH]c2c1	nt	nt	14.1µM*	?
CCCCNC(=O)c1sc(=S)n(-c2ccccc2OC)c1N	31.6µM*	?	8.91µM*	-9.8%
O=C(Cc1cnc2ncnn2c1)N1CCc2c([nH]c3ccccc23)C1c1ccccc1F (centres undefined)	nt	nt	4.47µM*	-4.1%
O=C(N/N=C/c1cc2c(cc1[N+](=O)[O-])OCO2)c1cccnc1	nt	nt	nt	-27.4%
OCCC1CN(Cc2cnc(-c3cccc4ccccc34)nc2)CCN1C1CCCCC1 (centres undefined)	nt	nt	-1.3%	4.3%
SMILES	HPGD inh	PNC inhibitor	ALDH1A1 inh	JMJD2E inh
CC(=O)N1CCCc2cc(S(=O)(=O)NC(C(=O)NC3CCCCC3)C(C)C)ccc21 (centres undefined)	-5.0%	40.6	7.08µM*	-6.5%
Cc1ccc(C(=O)CC2(O)C(=O)N(C)c3ccccc32)s1 (centres undefined)	nt	nt	2.1%	-2.4%
CC1(C)CC(=O)C(=CN2CCOCC2)C(=O)C1	nt	nt	10µM*	-3.3%
O=C(Nc1ccc2c(c1)CCC2)c1ccc(Br)o1	-23.9%	?	-8.7%	1.9%
CCOc1ccc(-n2c(SCC(=O)NCc3ccco3)nc3c(c2=O)SCC3)cc1	-20.4%	?	14.1µM*	-3.9%
Cc1cc(NC(=O)CCN2C(=O)C3C4CCC(C4)C3C2=O)cc(C)c1Br (centres undefined)	-9.4%	-19.9	?	0.4%
OCCNc1ncnc2nc[nH]c12	-12.4%	nt	1.1%[13.5 µM]	nt
Cc1c(C(=O)O)oc2ccc(S(=O)(=O)N3CCC(C)CC3)cc12	11.2µM*	3.6	0.7%	3.7%
Cn1nc(C(=O)N2CCN(C(c3ccccc3)c3ccccc3)CC2)c2ccccc2c1=O	nt	nt	?	-27.9%
CCOC(=O)c1c(/N=C/c2cccc([N+](=O)[O-])c2O)sc(C)c1C	?	-1.8	12.6µM*	0.5%
N#C/C(=C\c1c(N2CCC(C(N)=O)CC2)nc2ccccn2c1=O)S(=O)(=O)c1ccc(Cl)cc1	nt	nt	nt	8.0%
c1ccc(CNc2ncnc3c2cnn3-c2ccccc2)cc1	nt	22.0	-12.6%	?
CC1(C)CC(=O)c2sc(NC(=O)c3ccco3)nc2C1	-8.9%	15.6	22.4µM*	-9.2%
C=CCn1c(N2CCCC2)nc2c1c(=O)[nH]c(=O)n2C	-11.9%	8.2	0.0%	0.7%
Cc1ccc(C)c(-n2c3nc(=O)[nH]c(=O)c-3cc3cc([N+](=O)[O-])ccc32)c1	?	-116.4*	?	0.2%
CC1=NN(Cc2ccccc2)C(=O)C1C(c1ccc(Cl)cc1)C(C#N)C#N (centres undefined)	28.2µM*	-14.4	25.1µM*	-9.8%
CC(C)=NO[C@@H](C)CN1CCCCc2nc(C)c(C)cc21	nt	nt	-7.3%[13.5 µM]	nt
CC(C)CCOc1cccc(OCC(=O)NC2CCS(=O)(=O)C2)c1 (centres undefined)	-6.9%	-6.2	-2.6%	4.9%
COc1ccc(CC(=O)Nc2nc3ccccc3s2)cc1S(=O)(=O)N1CCOCC1	-2.1%	?	13.1%	6.3%
Cc1ccc(NC(=O)CSC2=C(C#N)C(c3ccc4c(c3)OCO4)C3=C(CCCC3=O)N2)c(C)c1 (centres undefined)	?	12.2	14.1µM*	?
COc1cc(NS(=O)(=O)c2ccc(NC(=S)NC(=O)c3sc4ccccc4c3Cl)cc2)ncn1	-15.6%	?	22.4µM*	0.5%
CC(C)c1cc(C(=O)Nc2cccc(Cl)c2)no1	-18.0%	32.5	-3.2%	5.1%
S=C(NCc1ccccc1)NCc1ccccc1	14.1µM*	-21.5	?	3.4%
COc1ccc(/C=c2\sc3nc(-c4ccccc4OC)nn3c2=O)c(OC)c1	?	26.0	8.9%	6.1%
COC(=O)c1nnn(-c2nc(N3CCOCC3)nc(N3CCOCC3)n2)c1C	nt	nt	?	0.4%
SMILES	HPGD inh	PNC inhibitor	ALDH1A1 inh	JMJD2E inh
O=C(O)CCNc1ncnc2nc[nH]c12	-2.2%	nt	14.5%[13.5 µM]	nt
Cc1ccc2occ(/C=C/C(=O)c3ccccc3O)c(=O)c2c1	-16.7%	73.6	7.94µM*	-4.4%
CC(C)(Oc1ccc(Cl)cc1)C(=O)NCc1ccncc1	1.6%	-9.2	-1.2%	-0.4%
O=C(CSc1ccccc1C(=O)O)NC1CCCCCC1	nt	nt	nt	2.7%
O=C1C(Cc2cccc([N+](=O)[O-])c2)SC(=Nc2ccccc2)N1c1ccccc1 (centres undefined)	-9.7%	3.3	-10.4%	1.7%
CCCCN(C(=O)CN1CCOCC1)c1c(N)n(CC(C)C)c(=O)[nH]c1=O	nt	-81.2*	10.0%	1.0%
O=c1c(-c2cccc([N+](=O)[O-])c2)[n+]([O-])c2ccccc2n1O	nt	nt	nt	22.4µM*
CSc1ccc(S(=O)(=O)Nc2ccc3c(c2)OCCO3)cc1	-19.0%	15.0	15.8µM*	-5.0%
Nc1ccc(O)c2c(=O)cc(-c3ccccc3Cl)oc12	-24.0%	?	7.3%	3.9%
CCc1ccc(NC(=O)CC2C(=O)N(c3ccc(C)cc3)C(=O)N2CCc2ccncc2)cc1 (centres undefined)	nt	nt	3.55µM*	-15.0%
Cc1cc(=O)c2cccc(Br)c2[nH]1	-13.9%	-100.0*	9.8%	-4.1%
COc1ccc(Cl)cc1-n1c(N)c(C(N)=O)sc1=S	28.2µM*	3.3	?	-6.0%

Source: PubChem BioAssay (National Center for Advancing Translational Sciences (NCATS))
